The record followed here is PubChem BioAssay (NCI).

Among the test systems are RPMI-8226 leukemia; OVCAR-8 ovarian; OVCAR-5 ovarian; OVCAR-4 ovarian; SK-OV-3 ovarian; IGROV1 ovarian; OVCAR-3 ovarian; HS 578T breast; NCI/ADR-RES ovarian; BT-549 breast; MDA-MB-435 melanoma; MCF7 breast; HCT-116 colon; HCC-2998 colon; KM12 colon; T-47D breast; SW-620 colon.
Common to all, as to experiment: NCI-60 one-dose screen, 48 h (100 = growth as untreated, 0 = no growth, -100 = all killed)
Conditions in all cases: 10 µM unless noted

This is part of a sample that, as a whole, favours compounds with a hit. Of some 83,000 tested, about 20% had one in any assay.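 In brief: 96-well plates, 48 h treatment, single concentration, percent growth endpoint.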 Values without a mark were called inactive. Active and inactive are the calls of the source. The calls were made as follows: active = growth percent below 10; inactive = the rest.

Turning to `O=C(Nc1cccc(Cn2c(=O)[nH]c3ccc(Oc4ncccn4)cc3c2=O)c1)c1cccc(F)c1`, the growth was 52.3% in the test with RPMI-8226 leukemia; 78.7% in the test with OVCAR-8 ovarian; 96.1% in the test with OVCAR-5 ovarian; 73.9% in the test with OVCAR-4 ovarian; 83% in the test on SK-OV-3 ovarian; 78.2% in the test on IGROV1 ovarian. In addition, the growth is 84.1% with OVCAR-3 ovarian; 92.8% in the test on HS 578T breast; 104% in the test on NCI/ADR-RES ovarian; 71.4% with BT-549 breast; 51% in the test on MDA-MB-435 melanoma; 57.9% in the test with MCF7 breast. Moreover, the results for the growth in the test on HCT-116 colon, with HCC-2998 colon and with KM12 colon were 70.8%, 92.5% and 66.6%, respectively.
Regarding `CC[C@@H](C)/C=C(C)/C=C/C(=O)c1c(O)c(-c2ccc(OC(=O)[C@@]34CC[C@@](C)(C(=O)O3)C4(C)C)cc2)cn(O)c1=O`, the growth was 20.4% with OVCAR-8 ovarian; 55.7% in the test on OVCAR-5 ovarian; 28.3% in the test with SK-OV-3 ovarian; -18.6% (active) in the test on IGROV1 ovarian; 30.1% in the test on OVCAR-3 ovarian; 57.2% in the test on HS 578T breast. For the same molecule, the growth with NCI/ADR-RES ovarian is 3.91% (active); with T-47D breast, 34.7%; in the test with BT-549 breast, -0.686% (active); in the test on MDA-MB-435 melanoma it was 22.2%; in the test on SW-620 colon it was 37.3%; in the test with MCF7 breast, 15.6%. Further, the growth with HCT-116 colon was 17.1%; in the test on HCC-2998 colon, -10.3% (active); in the test on KM12 colon it was 18.4%.
As to `COc1ccccc1C(=O)Nc1cccc(-c2cc(=O)c3c(OC)c(OC)c(OC)cc3o2)c1`, the growth is 6.75% (active) with RPMI-8226 leukemia; 38.7% with OVCAR-8 ovarian; 81.2% with OVCAR-5 ovarian; 59.1% in the test on OVCAR-4 ovarian; 100% with SK-OV-3 ovarian; 42.9% in the test with IGROV1 ovarian. Moreover, the growth in the test with OVCAR-3 ovarian was 51.3%; with HS 578T breast, 23.6%; in the test on NCI/ADR-RES ovarian, 58.3%; with BT-549 breast, 45.9%; in the test on MDA-MB-435 melanoma it was 43.5%; in the test with SW-620 colon it was 63.4%. Besides, the growth in the test with MCF7 breast was 53.4%; with HCT-116 colon it was 36.7%; in the test with HCC-2998 colon it was 67.8%; in the test on KM12 colon, 38.4%.
For the molecule `Cc1ccc(S(=O)(=O)Nc2cccc(Cn3c(=O)[nH]c4ccc(Oc5ncccn5)cc4c3=O)c2)cc1`, the growth in the test on RPMI-8226 leukemia is 61.2%; in the test on OVCAR-8 ovarian it was 90.8%; with OVCAR-5 ovarian, 86.7%; with OVCAR-4 ovarian it was 90.5%; with SK-OV-3 ovarian it was 81.2%; with IGROV1 ovarian, 57.8%. The growth with OVCAR-3 ovarian is 38.9%; in the test with HS 578T breast it was 89.3%; in the test with NCI/ADR-RES ovarian it was 93.3%; with BT-549 breast, 65.2%; in the test on MDA-MB-435 melanoma, -10.1% (active); in the test on SW-620 colon it was 64.8%. The growth with MCF7 breast is 32.5%; in the test with HCT-116 colon, 59%; in the test with HCC-2998 colon, 81.3%; in the test on KM12 colon, 39.6%.
Regarding `COC1=C(OC)C(=O)c2ccccc2C1=O`, the growth in the test with RPMI-8226 leukemia was 97.5%; in the test on OVCAR-8 ovarian, 93.3%; in the test on OVCAR-5 ovarian, 101%; in the test with OVCAR-4 ovarian it was 74.9%; in the test on SK-OV-3 ovarian, 111%; with IGROV1 ovarian it was 104%. In addition, the growth in the test on OVCAR-3 ovarian is 87.8%; with NCI/ADR-RES ovarian, 94.3%; in the test on T-47D breast, 59.1%; in the test on MDA-MB-435 melanoma it was 111%; with SW-620 colon, 97%; in the test on MCF7 breast, 86.3%. Moreover, the growth in the test on HCT-116 colon is 96.2%; with HCC-2998 colon, 94.5%; with KM12 colon, 105%.
On to `COc1ccc2cnc(N)c(C#Cc3cc(C(=O)Nc4ccc(CN5CCN(C)CC5)c(C(F)(F)F)c4)cnc3C)c2c1`, for which the growth is 48.1% in the test on RPMI-8226 leukemia; 75.4% in the test on OVCAR-8 ovarian; 58.2% in the test with OVCAR-4 ovarian; 69.4% in the test on SK-OV-3 ovarian; 28.8% in the test with IGROV1 ovarian; 93% in the test on OVCAR-3 ovarian. The growth is -16.3% (active) in the test on HS 578T breast; 78.1% with NCI/ADR-RES ovarian; 54.7% in the test with BT-549 breast; 26.2% in the test with MDA-MB-435 melanoma; 13.8% with SW-620 colon; 39% with MCF7 breast. The figures for the growth with HCT-116 colon, in the test on HCC-2998 colon and in the test with KM12 colon were 20.5%, 86.1% and 11%, respectively.
On to `CC1(c2ccc(Br)cc2)NC(=O)NC1=O` (stereo not given), for which the growth in the test with RPMI-8226 leukemia was 113%; in the test with OVCAR-8 ovarian, 97.9%; with OVCAR-5 ovarian, 104%; with OVCAR-4 ovarian, 104%; in the test on SK-OV-3 ovarian it was 103%; in the test with OVCAR-3 ovarian, 104%. In addition, the growth with HS 578T breast is 101%; with NCI/ADR-RES ovarian, 103%; in the test on T-47D breast it was 82.2%; in the test on BT-549 breast, 90.4%; in the test with MDA-MB-435 melanoma, 113%; in the test on SW-620 colon, 106%. Moreover, the growth was 101% in the test on MCF7 breast, 99.5% in the test with HCT-116 colon, 106% in the test on HCC-2998 colon and 101% in the test with KM12 colon.
On to `COc1cc(-c2nc(/C=C3/C(=O)Nc4ccccc43)c3ccccn23)cc(OC)c1OC`, for which the growth is 32.8% with OVCAR-8 ovarian; 82.9% in the test with OVCAR-5 ovarian; 76.4% in the test on OVCAR-4 ovarian; 74.2% in the test on SK-OV-3 ovarian; 51.6% in the test on IGROV1 ovarian; -8.37% (active) in the test on OVCAR-3 ovarian. Moreover, the growth was 76.9% in the test with HS 578T breast; 47.2% in the test with NCI/ADR-RES ovarian; 53.7% in the test with T-47D breast; 94% with BT-549 breast; 55.6% with MDA-MB-435 melanoma; 88.7% with SW-620 colon. Moreover, the growth in the test on MCF7 breast was 40.1%; in the test on HCT-116 colon it was 67.2%; in the test with HCC-2998 colon, 78.1%; in the test on KM12 colon, 47.6%.
Turning to `CCOC(=O)C(C)C(C)(O)c1ccccc1` (stereo not given), the growth with RPMI-8226 leukemia is 89.9%; in the test on OVCAR-8 ovarian it was 107%; in the test with OVCAR-5 ovarian, 104%; in the test on OVCAR-4 ovarian, 89.6%; in the test with SK-OV-3 ovarian, 102%; in the test with OVCAR-3 ovarian, 107%. The growth with HS 578T breast is 98.4%; in the test with NCI/ADR-RES ovarian it was 99.5%; in the test on T-47D breast, 97.3%; in the test with BT-549 breast it was 105%; with MDA-MB-435 melanoma, 102%; in the test on SW-620 colon, 114%. The growth is 93.6% in the test with MCF7 breast, 97.1% in the test with HCT-116 colon, 84.4% with HCC-2998 colon and 97.7% in the test on KM12 colon.
